ALOX12 inh: blocks human arachidonate 12S-lipoxygenase; P18054; purified 12hLO, xylenol orange hydroperoxide absorbance; Potency, µM (titrated, usually from 108 µM), without a hit: at the top dose activity change, negative = inhibition, most hits filed as inhibitors; 1.1% of 580,000 active; AID 1671190
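Purified human 12hLO at 150 nM in 25 mM Hepes, 0.01% Triton X-100, pH 7.0, preincubated 15 min at room temperature with compound. Reaction started with 40 uM arachidonic acid, 30 min at room temperature. Hydroperoxide measured by Fe-xylenol orange, 573/405 nm absorbance ratio.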
TDP1 cell CPT: growth inhibition of DT40 Tdp1-/-;hTDP1 cells with camptothecin (screen for TDP1 inhibitors); chicken DT40 Tdp1-/-;hTDP1 cells + 20 nM CPT, ATP luminescence, 48 h; Potency, µM (doses to about 46.2 µM), for inactives: top-dose activity change, negative = growth inhibition, most hits filed as inhibitors; 12% of 420,000 active; note: nearly all actives have a fitted effect of over 55% in size
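Chicken DT40 Tdp1-/- cells stably complemented with human TDP1 were seeded at 400 cells/well in medium containing 20 nM camptothecin, exposed to pin-transferred compounds, and grown at 37 °C for at least 48 hr. Viability was read as ATP luminescence.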
TDP1 cell noCPT: qHTS for Inhibitors of human tyrosyl-DNA phosphodiesterase 1 (TDP1): qHTS in cells in absence of CPT. 15% of 420,000 active. Potency, µM (series often up to 46.2 µM), inactives show top-dose activity change, negative = growth inhibition, actives largely listed as inhibitors. DT40 Tdp1-/- hTDP1 cells, no CPT, ATP luminescence, 48 h. AID 686978, 2013; note: nearly all actives have a fitted effect of over 55% in size
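DT40 Tdp1-/-;hTDP1 cells, no CPT (DMSO vehicle only), 400 cells/well; compounds pin-transferred; ≥48 hr, 37 °C; CellTiter-Glo 30 min RT dark, luminescence read.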
Gal4-VP16 FLuc: Gal4-VP16 reporter inhibition counter-screen; Potency, µM (titrated, usually from 53.6 µM), for inactives: at the top dose activity, negative = inhibition, hits mostly inhibitors; 3.5% of 310,000 active; Drosophila S2 Gal4-VP16 UAS-luciferase, luminescence, 20 h;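 note: Gal4-VP16 expression switched on by copper sulfate through the metallothionein promoter; nearly all actives have a fitted effect of over 50% in size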
ELG1 DNA repair: blocks ELG1-dependent DNA repair in HEK293T cells. 2.3% of 330,000 active. Potency, µM (top dose mostly 46.1 µM), without a hit: top-dose activity change, negative = inhibition, hits mostly inhibitors. HEK293T ELG1-luciferase reporter, luminescence, 16 h; DNA damage induced by 5-fluorouridine; note: nearly all actives have a fitted effect of over 55% in size
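Reporter activity after DNA damage by 5-fluorouridine is monitored. Compound-treated cells incubate 16 hr at 37 °C, then ONE-Glo is added for 30 min before luminescence reading.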
RORg inh: inhibitors of mouse ROR gamma transcriptional activity. 5.4% of 310,000 active. Potency, µM (titrated, usually from 53.6 µM), without a hit: at the top dose activity change, negative = inhibition, hits mostly inhibitors. Drosophila S2 Gal4-RORgamma UAS-luciferase reporter, 20 h; note: nearly all actives have a fitted effect of over 60% in size
Target sequence (P51450 whole entry, looked up, the tested form may be a part): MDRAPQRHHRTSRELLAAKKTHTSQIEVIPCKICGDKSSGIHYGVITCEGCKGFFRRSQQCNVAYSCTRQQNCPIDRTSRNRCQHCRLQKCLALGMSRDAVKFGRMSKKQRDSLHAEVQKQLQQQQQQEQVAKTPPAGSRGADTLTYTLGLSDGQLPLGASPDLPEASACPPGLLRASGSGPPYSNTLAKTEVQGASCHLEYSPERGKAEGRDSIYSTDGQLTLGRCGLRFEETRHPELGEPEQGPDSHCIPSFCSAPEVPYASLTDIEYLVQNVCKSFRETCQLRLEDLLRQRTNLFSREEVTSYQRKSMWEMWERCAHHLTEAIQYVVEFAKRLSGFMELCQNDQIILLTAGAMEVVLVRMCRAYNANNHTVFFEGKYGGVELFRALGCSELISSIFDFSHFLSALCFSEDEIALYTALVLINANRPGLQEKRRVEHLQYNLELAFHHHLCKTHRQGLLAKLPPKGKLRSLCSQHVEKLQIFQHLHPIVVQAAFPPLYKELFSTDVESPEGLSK
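In this cell-based reporter format, copper sulfate (700 uM final) drives Gal4–ROR gamma fusion expression from a metallothionein promoter in Drosophila Schneider cells; compounds preincubated 1 hr, reporter read after 20 hr at ambient temperature.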
The depositor's hits bear a star; ? = inconclusive; . = no result given; [ ] = dose if it differs, or a comment. The list is not random: actives were taken first. Their share in the collection is about 15%. Calls come from the whole dose curve; as a rule, active = well fitted curve in the direction sought with a large enough effect; inconclusive = small, poorly fitted or top-dose-only effect, or another doubt; inactive = no such curve, though single readings can be large; an effect the other way counts as inactive or inconclusive. % is set by controls: 0 for no effect and ±100 for the full control effect; potency is the fitted concentration of half-maximal effect.

SMILES	ALOX12 inh	TDP1 cell CPT	TDP1 cell noCPT	Gal4-VP16 FLuc	ELG1 DNA repair	RORg inh
CCN(CCOc1ccccc1)C(=O)c1ccoc1C	4.3%	.	.	.	.	.
COc1ccc(C(CNC(=O)c2oc3cc(C)c(Cl)cc3c2C)N2CCCCC2)cc1 (centres undefined)	-6.4%	13µM*	?	-7.0%	-4.4%	16.6%
CNc1ccc(/C=C2\COc3ccccc3C2=O)cc1[N+](=O)[O-]	-4.8%	?	11.6µM*	?	0.0%	37.2%
O=C(NCc1ccc(F)cc1)C1CCN(c2cn[nH]c(=O)c2)C1 (centres undefined)	23.2%	.	.	.	.	.
COc1ccc(Nc2cc3n(c(=O)n2)CCc2cc(OC)c(OC)cc2-3)cc1	?	-2.1%	?	-3.8%	?	0.0%
COCCOc1ncccc1-c1noc([C@@H]2CCCN2Cc2ccc(CO)o2)n1	-2.3%[176 µM]	.	.	.	.	.
O=Cc1cn(CC(=O)Nc2ccccc2)c2ccccc12	?	?	?	6.3%	-19.2%	?
O=C(COC(=O)C1C2CCC(C2)C1C(=O)OCC(=O)c1ccc(OC(=O)c2ccco2)cc1)c1ccc(OC(=O)c2ccco2)cc1 (centres undefined)	12.9%	.	.	.	.	.
CCOC(=O)N(C)c1c(CC)nc2c(OCc3ccc(C(F)(F)F)cc3)cccn12	10.2%	?	13µM*	.	.	.
COc1cc(NC(=O)C2CCN(S(=O)(=O)c3cccs3)CC2)cc(OC)c1	?	18.4µM*	?	.	?	.
Cc1nc(SCC(=O)NC2CC2)c2c(C)c(C)sc2n1	4.4%	?	?	3.7%	-19.3%	2.2%
CCn1c(-c2cc3ccccc3cc2O)n[nH]c1=S	?	-25.1%	-29.2%	?	0.0%	11.2µM*
Cc1ccc(C(CNC(=O)c2cc(=O)c3cc(Br)ccc3o2)N2CCCCC2)o1 (centres undefined)	-23.9%	.	.	.	.	.
CN(C(=O)COC(=O)c1ccccc1OCC(=O)Nc1ccc(Br)cc1)c1ccccc1	.	?	11.2µM*	.	.	.
O=CNc1ccc2c(c1)Cc1cc([N+](=O)[O-])ccc1-2	-14.0%	?	13µM*	.	.	.
COc1ccc(-n2c(-c3ccccc3)nc(=S)c3c2CCCC3)cc1	?	?	?	?	6.7%	14.1µM*
O=C(Nc1ccc(Br)cc1)c1cccc(N2C(=O)C3C4C=CC(C4)C3C2=O)c1 (centres undefined)	-6.7%	23.1µM*	?	.	?	.
CC1=NN(c2ccccc2)C(=O)C1(C)C	367.2%	5.1%	4.5%	0.1%	2.4%	-19.3%
COc1cc2c(c(OCC(=O)NC(C)C)c1)C(=O)O[C@@H](C)CCCC(=O)CCCCC2	445.3%	?	?	12.8%	?	17.7%
Cc1nc(N2CCC(C(=O)Nc3ccc(Br)cc3F)CC2)c2c(C)c(C)oc2n1	2.4%	.	.	.	.	.
COC(=O)c1ccc(NC(=O)CCc2c(C)[nH]n(-c3ccc(F)cc3)c2=O)cc1	17.4%	.	.	.	.	.
COc1cc(Br)c(C(C)NC(=O)c2cccc(Br)c2)cc1OC (centres undefined)	?	25.9µM*	23.1µM*	-12.4%	-25.1%	23.6%
Cc1cc(C)nc(SC(C(=O)O)c2ccccc2)n1 (centres undefined)	-0.5%	1.8%	-6.5%	-0.5%	?	6.1%
COC(=O)c1cccc(C(=O)N[C@H]2CO[C@H]3[C@@H]2OC[C@H]3OC(=O)Nc2cccc(C(F)(F)F)c2)c1	43.1%	.	.	.	.	.

Screening data: PubChem BioAssay, National Center for Advancing Translational Sciences (NCATS)
